Rows were chosen to be rich in hits. Some 1.5% of all compounds tested hit in one or more screens of this group.
Mtb hypoxia rep – inhibitors of hypoxia-regulated fluorescent reporter in Mycobacterium tuberculosis. M. tuberculosis hypoxia-regulated fluorescent reporter, fluorescence. fluorescence inhibition, % (no concentration beside the values). hit rate 0.1% among 300,000. AID 1159583; in the data active = fluorescence inhibition mostly above about 23%, no sharp cut-off; inactive = mostly below about 17%
PrP UTR inh – suppresses PrP 5' UTR mRNA reporter expression; cell-based PrP 5' UTR mRNA reporter, plate reader; inhibition, % (no concentration beside the values); hit rate 0.35% among 340,000; in the data active = inhibition above about 52%
MazEF act – MazEF (E. coli) toxin RNase activation; hit rate 0.32% among 350,000; AID 504720; FAM/BHQ RNA-DNA oligo cleavage fluorescence, 5 h; activation, % at 20 µM; in the data active = activation above about 50%
3CLpro inhibitor – SARS-CoV 3CLpro protease inhibition; AID 1706; hit rate 0.14% among 290,000; inhibition, % at 6 µM; recombinant SARS-CoV 3CLpro, quenched FRET peptide cleavage; in the data active = inhibition above about 12%
PrPC surface inh – reduces human prion protein on the cell surface; P04156; inhibition, % at 13.8 µM; cell surface PrPC, TR-FRET read-out; AID 720596; hit rate 0.43% among 370,000; in the data active = inhibition above about 24%
VHR inh abs – blocks human VHR1 dual specificity phosphatase; AID 1654; recombinant VHR phosphatase, pNPP absorbance; hit rate 0.52% among 290,000; inhibition, % at 13.3 µM; in the data active = inhibition above about 50%
PrPC confirm – confirmation of inhibitors of cell surface human prion protein | shares compounds with PrPC surface inh | cell surface PrPC level, TR-FRET | inhibition, % at 13.8 µM | hit rate 65% among 1,500 | AID 743200; in the data active = inhibition above about 25%
LD9 tox – LD9 cell cytotoxicity, PrPc inhibitor counter-screen; shares compounds with PrPC surface inh; LD9 cells cytotoxicity, luminescence viability; inhibition, % at 13.8 µM; hit rate 29% among 1,500; AID 743201; in the data active = inhibition above about 9.5%
Numbers stand for hits; - = inactive; . = not tested or not shown.

SMILES | Mtb hypoxia rep | PrP UTR inh | MazEF act | 3CLpro inhibitor | PrPC surface inh | VHR inh abs | PrPC confirm | LD9 tox
C#CCOCCOCCOCCNc1nc(N2CCN(C(=O)C(CCCCN)n3cc(C(N)C(C)CC)nn3)CC2)nc(N2CCN(C(=O)C(Cc3ccc(O)cc3)n3cc(C(N)C(C)CC)nn3)CC2)n1 (stereo unspecified) | - | . | . | . | . | . | . | .
CC(C)(C)c1cc[n+](-c2[nH]c(=O)sc2C=NNC(=O)c2ccccc2[O-])cc1 | - | . | . | . | . | . | . | .
CCOC1OC(C(=O)N2CCCCCCC2)=CC(C2CCCCC2)C1CCCO (stereo unspecified) | - | . | . | . | . | . | . | .
Cc1nnc(NC(=O)c2cc(S(=O)(=O)N(C)C)ccc2N2CCCC2)s1 | - | - | - | . | 25 | . | - | -
COc1ccc(NC(=O)c2sc3nc(-c4cccnc4)ccc3c2N)cc1 | . | - | - | - | - | - | . | .
COc1ccc2nc3cc(Cl)ccc3c(Nc3cc(CN4CCCC4)c(O)c(CN4CCCC4)c3)c2n1 | - | . | . | - | 45 | - | 42 | 37
Cc1ccc(N(C(=O)c2snc(C(N)=O)c2N)C(C(=O)NCCC(C)C)c2ccco2)cc1 (stereo unspecified) | - | - | - | - | 27 | - | 34 | -
CC(C)(C)c1ccc(S(=O)(=O)Nc2ccc(C(O)(C(F)(F)F)C(F)(F)F)cc2)cc1 | . | . | . | . | 26 | . | - | -
O=C(NN=Cc1ccc(O)cc1)c1cc(-c2ccc(Cl)cc2)n[nH]1 | . | . | . | . | 26 | . | 32 | -
CCOC(=O)C(CC)Sc1cc(C)nc2ccc(OC)cc12 (stereo unspecified) | - | - | - | - | 32 | - | 60 | -
COc1cccc(C2=CC(=O)CC(c3ccc(Cl)cc3)C2)c1 (stereo unspecified) | - | . | . | . | . | . | . | .
COc1cc2[nH]c(=S)n(NC(=O)c3ccccc3)c(=O)c2cc1OC | - | - | - | - | 36 | - | 50 | -
COc1ccc2cc(C#N)c(SCC(=O)Nc3nonc3C)nc2c1 | - | - | - | - | - | - | . | .
O=C(Nc1ccccc1)N1CCCc2ccccc21 | - | - | - | - | - | - | . | .
COc1ccc(NC(=O)Nc2ccc(Cc3ccncc3)cc2)c(OC)c1 | - | - | - | - | 26 | - | - | -
COc1ccc(NCc2ccc3c(c2)OCO3)cc1Cl | - | - | - | - | - | - | . | .
COc1ccccc1NS(=O)(=O)c1cccc(NC(=O)NCCCl)c1 | - | - | - | - | - | - | . | .
COc1cc2sc3cc(NCc4ccc(C)o4)ccc3c(=O)c2cc1OC | - | - | - | . | - | . | . | .
CCN(CC)C(=O)c1cccc(-c2csc(C(C)(O)c3ccncc3)n2)c1 (stereo unspecified) | . | . | . | . | 40 | . | 30 | -
CCOc1ccc(C=NNC(=O)c2cc(-c3ccco3)nc3ccccc23)cc1 | - | . | . | . | . | . | . | .
O=C(Nc1ccccc1)C1=CC(C2CC2)CC(OCCCCO)O1 (stereo unspecified) | - | . | . | . | . | . | . | .
COc1cccc(C=NNC(=S)Nc2cccnc2)c1 | - | . | . | . | . | . | . | .
N#CC1=C(N)SC(N)=C(C#N)C1CCc1ccccc1 | - | - | - | - | - | - | . | .
O=c1c2c(-c3ccc(Cl)cc3)csc2ncn1N=Cc1cccc([N+](=O)[O-])c1O | - | . | . | . | . | . | . | .
CN1CCC(N(C)c2ncnc3ccc(Br)cc23)CC1 | . | - | - | - | - | - | . | .
SMILES | Mtb hypoxia rep | PrP UTR inh | MazEF act | 3CLpro inhibitor | PrPC surface inh | VHR inh abs | PrPC confirm | LD9 tox
Cc1ccccc1OCCC(=O)Nc1ccc2c(C)cc(=O)oc2c1 | - | - | - | - | 38 | - | 27 | -
COc1cccc2sc3cc(NCc4ccc5c(c4)OCO5)ccc3c(=O)c12 | - | - | - | . | 94 | . | 139 | -
COc1ccc(CCNC(=O)CSc2nn3c(=O)c(C)nnc3s2)cc1OC | - | - | - | - | 25 | - | - | -
CSc1nsc2nc(=O)c(/C=C3\C(C)=Nc4ccc(C)cc43)c(N)n12 | - | - | - | - | - | - | . | .
Cc1nn(CCC(=O)O)c2nc(-c3cccnc3)cc(C(F)(F)F)c12 | - | - | - | - | - | - | . | .
CC(C)(O)C(=O)NN=Cc1ccc(OC/C=C/c2ccccc2)cc1 | - | . | . | . | . | . | . | .
Cc1cccc(NC(=O)CSc2ncnc3sc(C)c(C)c23)n1 | - | - | - | - | 27 | - | 42 | -
C=CCC(CC(=O)NC(CO)Cc1ccccc1)C(=O)NCCOC(=O)C(CC=C)Cc1ccc(F)cc1 (stereo unspecified) | - | . | . | . | . | . | . | .
S=c1nc(Cc2ccccc2)[nH]c2ccccc12 | - | - | - | - | 31 | - | 26 | -
COc1ccc(CNC(=O)c2cccc3c(-c4cccc(C(N)=O)c4)coc23)cc1OC | . | . | . | . | 37 | . | 25 | 28
Cc1ccc(S(=O)(=O)N(CC(=O)NCC2CCCO2)c2cccc([N+](=O)[O-])c2)cc1 (stereo unspecified) | - | - | - | - | - | - | . | .
C=CCC(CC(=O)NCCO)C(=O)NCCOC(=O)C(CC=C)Cc1ccc(F)cc1 (stereo unspecified) | - | . | . | . | . | . | . | .
CC1CCN(CCC2CCCN2S(=O)(=O)c2cccc(O)c2)CC1 (stereo unspecified) | - | . | . | . | . | . | . | .
CCOc1ccc2[nH]c(SCC(=O)OC)c([N+](=O)[O-])c2c1 | - | - | - | - | - | - | . | .
COC(=O)C1CC(=NNS(=O)(=O)c2ccc(C)cc2)c2ccsc2C1 (stereo unspecified) | - | . | . | . | . | . | . | .
O=C1[C@H]2[C@@H](c3ccccc3)N[C@]3(CCCN(Cc4ccc(Cl)cc4)C3=O)[C@H]2C(=O)N1Cc1ccccc1 | . | . | - | . | 27 | . | - | -
CCOc1ccc(-c2c(C(=O)NN=C(C)c3ccncc3)nnn2-c2nonc2N)cc1 | - | . | . | . | . | . | . | .
CCC=C(NC(C)=O)c1ccccc1 | - | . | . | . | . | . | . | .
CCc1cc2c(=O)c(-c3ccc4c(c3)OCCO4)c(C)oc2cc1OS(C)(=O)=O | - | - | - | - | 31 | - | 40 | -
NC(=O)c1cccc(-c2cc(Nc3ccc(OC(F)(F)F)cc3)ncn2)c1 | - | - | - | . | 51 | - | - | -
Cc1cc(C)cc(N(CC(=O)NC2CCCC2)C(=O)CCC(=O)Nc2nc(C)cs2)c1 | - | - | - | - | - | - | . | .
Cc1nc2ccccc2n1C(=NS(=O)(=O)c1ccccc1)c1ccccc1 | - | . | . | . | . | . | . | .
CC[C@@H](C(=O)[C@@H](C)[C@@H](O)[C@H](C)CCc1ccc(C)c(O)c1C(=O)O)[C@H]1O[C@](CC)([C@H]2CC[C@](O)(CC)[C@H](C)O2)C[C@@H]1C | . | - | - | - | 75 | - | 69 | 44
CCN(CC)c1ncnc2ccc(Br)cc12 | - | - | - | - | 39 | - | 41 | -
Cc1ccsc1C=NNC(=O)CC(=O)NCc1ccccc1 | - | . | . | . | . | . | . | .
Cc1sc2ncnc(SCC(=O)N3CCCC3=O)c2c1C | - | - | - | - | 27 | - | 40 | -
Cc1sc2ncnc(SCC(=O)NC(=O)c3cccn3C)c2c1C | - | - | - | - | 31 | - | 77 | -
CCN1/C(=C/C=C/c2oc3ccc(-c4ccccc4)cc3[n+]2CC)Oc2ccc(-c3ccccc3)cc21 | - | - | . | - | 43 | - | 56 | 64

Screening data (PubChem BioAssay)
